SMILES strings stand for the structures. In all, about 94,000 compounds went through this assay and about 6,200 (6.6%) were called active. Entries that show only a call come without a potency. Not shown: some 31% with an inconclusive outcome. The sample holds actives, similar compounds and a random draw of the others, so the mix is not that of the screen. Calls come from the whole dose curve; as a rule, active = well fitted inhibition curve with a large enough effect; inconclusive = small, poorly fitted or top-dose-only effect; inactive = flat fitted curve, though single readings scatter.
Potency is the fitted concentration of half-maximal effect.

The experiment is described as follows: Cytotoxic Profiling in HEK 293 Cell Line of Diverse Libraries Using Quantitative High-Throughput Screening. Note: nearly all actives have a fitted effect of over 60% in size. Conditions: HEK 293 viability, ATP luminescence (CellTiter-Glo), 48-72 h; series mostly up to 115 µM. In a few lines:
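250 HEK 293 cells/well; compound by pintool; incubated 48 or 72 hr at 37 degree Celsius; CellTiter-Glo added, 10 min RT, luminescence imaged.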
`COc1cccc(NC(=O)NC[C@H]2O[C@@H](CO)[C@@H](O)[C@H]2N(C)CCN(C)C)c1`: the Potency entry was “inactive”. The value for `Cc1nc(C)c(C(=O)N2CCCN(S(=O)(=O)c3ccccc3)CCC(=O)NCC2)s1` was “inactive”; that for `CCCN(CC1CCOC1)S(=O)(=O)c1ccc(C(F)(F)F)cc1` (stereo not given) was “inactive”. Consider `Cc1ccccc1N1Cc2c(NCC(C)(C)C)ncnc2N(C)CC1=O`, for which the Potency result was “inactive”. Next, `Cc1cnc(C(=O)N2CC[C@H](CO)[C@H](N(C)C)C2)cn1`: “inactive”; `O=C(O)CN1CCNc2nc(CNc3ccc(F)cc3)n(Cc3ccccc3)c2C1=O`: “inactive”; `COc1cccc(-c2cc(C(=O)Nc3cccc(F)c3)c3cnn(C)c3n2)c1`: 44.7 µM (active). For `COc1ccc(-n2c(=O)c(C(=O)NCC3CC3)nc3cccnc32)cc1`, the Potency result is “inactive”. For `COc1ccc(CN2CCC3(CC2)COc2ccccc2CN3)cc1`, the Potency result was “inactive”. The value for `CC1(c2ccccc2)N(Cc2ccccc2)C(=O)OC12CCN(c1ccncc1)CC2` (stereo not given) was 89.1 µM (active). Next, `CCCCN1C(=O)C(CC(=O)N2CCCCC2)Sc2ncccc21` (stereo not given): “inactive”; `Cc1nccn1CC(=O)NCC1CCN(c2cc(-c3ccccc3)[nH]n2)CC1`: “inactive”. Next, `COC(=O)c1cccc2nc([C@H]3CCN(Cc4ccccc4)C3)oc12`: 79.4 µM (active); `O=C(NCc1ccc(Cl)nc1)c1cn2c(n1)CN(C(=O)c1cccnc1)CC2`: “inactive”.

`O=C1Cc2c(-c3ccc(CO)cc3)n[nH]c2CN1CC1CCOCC1`: the Potency entry is “inactive”. Turning to `O=C(c1ccc(Cl)cc1Cl)N1CCC(c2nnc3n2C(C(=O)N2CCN(c4ncccn4)CC2)CC3)CC1` (stereo not given), the Potency entry was “inactive”.

As to `COc1ccccc1-c1cnc(NC(=O)c2ccc(Cl)cc2)c2c1CCO2`, the Potency was 63.1 µM (active).

For `COC(=O)c1n[nH]c2c1CN(C(=O)[C@H]1CCC[C@@H](O)C1)CC2`, the Potency result was “inactive”.

Consider `Cc1ncsc1C1N(C2CCN(C(=O)C3CC3)CC2)C(=O)C12CCCC2` (stereo not given), for which the Potency result is “inactive”.

As to `O=C(C1CCOC1)N1CCC(N(Cc2ccccc2)C2CCOCC2)CC1` (stereo not given), the Potency is 89.1 µM (active). Next, `CSc1cccc(CN(C)C(=O)CC2COCCN2)c1` (stereo not given): “inactive”. The value for `O=C1CCN(Cc2ccc(C(F)(F)F)cc2)CCCOCCN1` was “inactive”. Regarding `Cn1cc(CN2CCOC[C@H]2c2ncc(-c3cccc(F)c3)[nH]2)c2ccccc21`, the Potency was 35.5 µM (active). The value for `CN(Cc1ccccc1)C(=O)C[C@@H]1CCNC[C@@H]1Cc1cc(-c2ccc(C(C)(C)C)cc2)on1` was 14.1 µM (active); that for `COc1ccc(N2C(=O)CSC23CCN(C(=O)c2ccc(C)cc2)CC3)cc1` was “inactive”. The value for `O=C(CCc1cc(Cl)no1)NCCc1noc(C2CC2)n1` was “inactive”. With `CN(C)C(=O)c1cccnc1OC1CCN(S(=O)(=O)c2ccc(F)c(F)c2)C1` (stereo not given), the Potency entry is “inactive”. On to `O=C(c1cccc(Br)c1)N1CCN(C2CCN(Cc3ccccn3)C2=O)CC1` (stereo not given), for which the Potency result was “inactive”. With `COc1ccc(C(=O)N2CCCC(n3cc(-c4nc(C5CC5)no4)nn3)C2)cc1` (stereo not given), the Potency result is “inactive”.

In the case of `CC(=O)N1CCC(C2CCN(C(=O)CCCc3nc4ccccc4[nH]3)C2)CC1` (stereo not given), the Potency entry was “inactive”. For `CN1C[C@@H](NC(=O)c2ccc(C(C)(C)C)cc2)C[C@H]1c1nc(-c2ccc3ccccc3c2)no1`, the Potency was 22.4 µM (active). In the case of `CCNC(=O)N1C[C@@H]2OCC(=O)N(Cc3ccc(F)cc3)[C@@H]2C1`, the Potency entry is “inactive”. On to `Cn1cnc(S(=O)(=O)N2CCOCCNC(=O)[C@@H]3CCC[C@@H]32)c1`, for which the Potency result is “inactive”. Turning to `CC(C)CN1C(=O)c2cccn2CC1C(=O)NC1CCS(=O)(=O)C1` (stereo not given), the Potency entry was “inactive”. As to `O=C(NC1CCCN(CCn2nc3n(c2=O)CCCC3)C1)c1ccc(F)cc1` (stereo not given), the Potency result was “inactive”. The value for `CC(C)NC(=O)N1CCCC1c1noc(COc2ccc(F)cc2)n1` (stereo not given) was “inactive”.

Turning to `Cc1nonc1OCCNC1CCC2(CCNCC2)CC1`, the Potency result was “inactive”. The value for `O=C(Cn1nc(-c2ccco2)ccc1=O)NC1CCCc2c1[nH]c1c(Cl)cccc21` (stereo not given) was “inactive”; that for `CCC(C(=O)NCCn1ccn2nc(-c3ccc(F)cc3)cc2c1=O)c1ccccc1` (stereo not given) was 20 µM (active); that for `CC(=O)c1ccc(NC(=O)O[C@@H]2CO[C@H]3[C@@H]2OC[C@@H]3Nc2nccc(-c3ccco3)n2)cc1` was 22.4 µM (active). Take `CN1c2cc(C(=O)Nc3ccc(Cl)cc3)ccc2C(=O)N2CCCCCC21` (stereo not given): the Potency is 35.5 µM (active). The value for `CCN1CCN(C(=O)c2ccc3nnc(Cc4ccc(Cl)cc4)n3c2)CC1` was “inactive”; that for `O=C(O)C[C@@H]1CCN(C(=O)C2CCCCC2)C[C@@H]1CCN1CCN(c2ccccc2)CC1` was “inactive”.

With `CC(=O)N1Cc2ccccc2CC2(CCN(Cc3cccnc3)CC2)C1`, the Potency result was “inactive”.

Regarding `COc1ccc(CC(=O)N2CCC3(CC2)CC(O)CCO3)cc1OC` (stereo not given), the Potency entry is “inactive”. Next, `COCCOCC(=O)N1CCC2(CC1)NCCc1c2[nH]c2ccccc12`: “inactive”; `Cc1ccccc1S(=O)(=O)N1CCN(C(=O)N2CC3CC(C2)[C@H]2CCCC(=O)N2C3)CC1` (stereo not given in full): “inactive”. Turning to `Cn1c(CNC(=O)Cn2nc3c(cc2=O)CCCC3)nc2ccccc21`, the Potency result is “inactive”. `COc1ccc(-c2ccc(C(=O)NCc3ccccc3Cl)cc2)nn1`: the Potency result was “inactive”. The value for `CN(C)c1cccc(Nc2cc3c(cn2)NCCN(Cc2ccccc2)C3)c1` was 63.1 µM (active); that for `CCOc1ncccc1C(=O)N1CCN(Cc2ccccc2)CC(O)C1` (stereo not given) was “inactive”. Next, `O=C1NC2(Cc3ccccc31)CN(Cc1cscn1)C2`: “inactive”; `CCOc1nccnc1NC1CCN(C(=O)c2cccnc2)CC1`: “inactive”.

Turning to `Cc1cnc(C(=O)NC2C[C@H]3CC[C@@H](C2)N3C(=O)c2cc(C)n(C)n2)cn1` (stereo not given in full), the Potency entry is “inactive”.

Regarding `CCOc1ccc(NC(=O)C2(Cc3cccnc3)CCCCC(=O)N2)cc1` (stereo not given), the Potency result is “inactive”. Turning to `CNC(=O)N1CCCC1c1nc(C2CN(C(=O)c3nccn3C)C2)no1` (stereo not given), the Potency entry is “inactive”. As for `O=C([C@@H]1C[C@H](F)CN1S(=O)(=O)c1ccc(Cl)cc1)N1CCCCC1`, the Potency result is “inactive”. Next, `COCC1CN(C(=O)c2ccc(C#N)cc2)CC12CCOCC2` (stereo not given): “inactive”. Regarding `CC(=O)N1CCc2[nH]cnc2C12CCN(C(=O)c1ccc(=O)[nH]c1)CC2`, the Potency entry is “inactive”.

Consider `CNC(=O)C(C)(C)N1CCC[C@H]1C(=O)N(C)Cc1ccccc1`, for which the Potency result is “inactive”.

The values above are taken from PubChem BioAssay AID1345083 (National Center for Advancing Translational Sciences (NCATS), 2018).
